According to PubChem BioAssay (NCI):
Compounds without any hit were thinned out: in the full panel of roughly 83,000, 20% have a hit.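 The test compound was applied at a single concentration to cells in 96-well plates for 48 hours, and percent growth was recorded.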 Values without a mark were called inactive. Active and inactive are the calls of the source. The calls were made as follows: active = growth percent below 10; inactive = the rest.

These compounds were tested on HL-60(TB) leukemia (assay: NCI-60 one-dose screen, 48 h (100 = growth as untreated, 0 = no growth, -100 = all killed)). Conditions: 10 µM unless noted.
For CSc1ccc(OC(C)=O)cc1C, the growth was 97.7%.
With Cc1cc(N2CCN(C)CC2)nc(N(CCNc2ccnc3cc(Cl)ccc23)Cc2ccco2)n1 the growth was 8.29% (active).
With O=C(O)c1ccccc1NCc1ccco1 the growth was 102%.
For N#C/C(=C/c1c(O)ccc2ccccc12)C(N)=O, the growth was 103%.
In the case of COC(=O)N1CC(Oc2ccccn2)C2CC1c1ccccc1O2 (stereo not given), the growth was 99.8%.
COc1cc(/C=C/C(=O)c2ccc(NC(=O)CSc3nnc(-c4cc(-c5ccccc5)nc5ccccc45)n3-c3ccccc3)cc2)cc(OC)c1OC showed a growth of 84.9%.
Compound O=C1Nc2ccccc2/C1=N/N=C/c1ccc(OC2OC(CO)C(O)C(O)C2O)cc1 (stereo not given) has a growth of 101%.
For Cc1cc(C)c(C#N)c(SCC(=O)c2sc3c(C#N)c(C)cc(C)[n+]3c2[O-])n1, the growth was -39.3% (active).
C=CC[n+]1c(/C=C/C=C2\N(C)c3ccccc3C2(C)C)sc2ccc(OC)cc21 was tested, and the growth was -21% (active).
Work on CN(C)c1ccc(/C=C/C(=O)c2cccc(Nc3nc(Nc4ccccc4)nc(Nc4ccccc4)n3)c2)cc1 yielded a growth of 99.9%.
O=c1oc2c3ccc4cnccc4c3[nH]c2c2ccccc12 showed a growth of 27.1%.
With O=S(=O)(NCCCNc1nccc(-c2c(-c3cccc(F)c3)nc3occn23)n1)c1ccc(F)cc1 the growth was 5.83% (active).
CCOC(=O)c1cc2c(n1Cc1cc(OC)c(OC)c(OC)c1)-c1oncc1CCC2 was tested, and the growth was -8.69% (active).
In the case of NC(=O)c1c(NC(=O)c2cccc(C(F)(F)F)c2)sc2c1CCC(=O)C2, the growth was -11.6% (active).
Compound CN1C(=O)N(C)C2Nn3c(s/c(=C\c4ccccc4)c3=O)=NC21 (stereo not given) has a growth of 95.2%.
